# Screens as filed in PubChem.
# PI5P4Ka inh: PI5P4K alpha (human) kinase inhibition | PI5P4Kalpha enzyme, ADP-Glo luminescence, 60 min; stronger effect = lower value | 330,000 tested, 1.2% active | max response, % | P48426; active = max response of -50% or lower; inconclusive = between -30% and -50%; inactive = -30% or higher; also: value at the top dose of about 77 µM; % is scaled to controls: 0 for no effect and ±100 for the full control effect
#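 Quantitative HTS of the MLSMR library against PI5P4Kalpha with substrate. ATP added last at 5 microM final; room temperature, 60 minutes. Remaining ATP depleted, ADP converted and read as luminescence.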
# G9a block: blocks human histone lysine methyltransferase G9a; Q96KQ7; G9a H3K9 monomethylation, AlphaScreen, 2 h; Potency, µM (highest dose often 102 µM), for inactives: at the highest dose activity, negative = inhibition, most hits filed as inhibitors; 350,000 tested, 8.8% active; also: potency is read from the fitted curve at half-maximal effect; % is scaled to controls: 0 for no effect and ±100 for the full control effect; nearly all actives have a fitted effect of over 75% in size
#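 Readings reflect AlphaScreen signal from monomethyl-H3K9 antibody detection. HMT at 20 nM; substrate b-H3K9 500 nM; cofactor SAM 20 uM; 2 h RT reaction; compounds tested as titrations in qHTS with 15 min preincubation.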
# BAZ2B inh: BAZ2B (human) inhibition | AlphaScreen BAZ2B-H3K14Ac peptide displacement | Potency, µM (highest dose often 114 µM), for the others: top-dose activity change, negative = inhibition, most hits filed as inhibitors | 360,000 tested, 4.4% active | AID 504333 | Q9UIF8; also: potency is read from the fitted curve at half-maximal effect; % is scaled to controls: 0 for no effect and ±100 for the full control effect; nearly all actives have a fitted effect of over 60% in size
#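 In this displacement format the biotinylated H3(5-23) peptide acetylated at Lys14 serves as ligand at 50 nM, with BAZ2B at 50 nM in PBS pH 7.4 containing 0.01% Tween-20. Donor and acceptor beads are 10 ug/mL final.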
# HP1b binding inh: blocks HP1-beta chromodomain binding to methylated histone tails | P83916 | AlphaScreen HP1-beta / biotin-H3K9me3 peptide binding | Potency, µM (doses to about 114 µM), for the others: at the top dose activity change, negative = inhibition, actives largely listed as inhibitors | 390,000 tested, 0.56% active; also: potency is read from the fitted curve at half-maximal effect; nearly all actives have a fitted effect of over 70% in size
#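 AlphaScreen: HP1-beta (50 nM) preformed 30 min with biotin-H3(1-18)K9me3 peptide (50 nM) in PBS pH 7.4, 0.01% Tween-20. Compound added for 30 min at RT, then streptavidin donor/nickel chelate acceptor beads (10 ug/mL) for 30 min.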
# PLK1 PBD inh: PLK1 (human) polo-box domain binding inhibition; P53350; Plk1 PBD binding of FITC phosphopeptide, fluorescence polarization; Potency, µM, for the others: max response, negative = inhibition, hits mostly inhibitors; 360,000 tested, 2.8% active; also: potency is read from the fitted curve at half-maximal effect; series mostly up to about 57 µM; % is scaled to controls: 0 for no effect and ±100 for the full control effect; nearly all actives have a fitted effect of over 65% in size
# Target sequence (P53350 whole entry, looked up, the tested form may be a part): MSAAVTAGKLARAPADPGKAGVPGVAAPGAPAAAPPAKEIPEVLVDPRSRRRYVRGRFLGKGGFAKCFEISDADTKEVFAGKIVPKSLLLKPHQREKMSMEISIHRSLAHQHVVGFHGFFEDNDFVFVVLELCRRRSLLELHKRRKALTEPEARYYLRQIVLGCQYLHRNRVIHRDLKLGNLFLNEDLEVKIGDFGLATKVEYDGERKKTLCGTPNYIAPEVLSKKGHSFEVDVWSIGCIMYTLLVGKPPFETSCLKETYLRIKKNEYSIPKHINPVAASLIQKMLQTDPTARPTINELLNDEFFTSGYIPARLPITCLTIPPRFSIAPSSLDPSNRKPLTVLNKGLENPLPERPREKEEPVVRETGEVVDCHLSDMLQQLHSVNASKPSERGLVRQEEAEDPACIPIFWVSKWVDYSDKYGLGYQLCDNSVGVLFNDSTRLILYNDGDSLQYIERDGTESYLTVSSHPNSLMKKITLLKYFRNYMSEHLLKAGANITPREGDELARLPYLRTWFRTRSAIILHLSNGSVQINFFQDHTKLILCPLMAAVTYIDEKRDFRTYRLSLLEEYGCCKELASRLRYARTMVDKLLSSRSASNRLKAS
# JMJD2A Tudor inh: JMJD2A Tudor domain (human) inhibition; AlphaScreen JMJD2A-Tudor / H3K4me3 peptide binding; O75164; Potency, µM (titrated, usually from 114 µM), for inactives: at the top dose activity change, negative = inhibition, actives largely listed as inhibitors; 390,000 tested, 4.4% active; also: potency is read from the fitted curve at half-maximal effect; % is scaled to controls: 0 for no effect and ±100 for the full control effect; nearly all actives have a fitted effect of over 50% in size
# TbPYK inh: confirmation of Trypanosoma brucei pyruvate kinase inhibitors; Potency, µM (doses to about 76.9 µM), for inactives: at the highest dose activity change, negative = inhibition, hits mostly inhibitors; shares compounds with PLK1 PBD inh; recombinant TbPYK, Kinase-Glo ATP luminescence; 890 tested, 67% active; also: potency is read from the fitted curve at half-maximal effect; % is scaled to controls: 0 for no effect and ±100 for the full control effect; nearly all actives have a fitted effect of over 70% in size
# TbPYK orthogonal: orthogonal confirmation of Trypanosoma brucei pyruvate kinase inhibitors; shares compounds with PLK1 PBD inh; recombinant TbPYK, ADP-Glo luminescence, 60 min; Potency, µM (top dose mostly 76.9 µM), inactives show at the top dose activity change, negative = inhibition, actives largely listed as inhibitors; 890 tested, 62% active; also: potency is read from the fitted curve at half-maximal effect; % is scaled to controls: 0 for no effect and ±100 for the full control effect; nearly all actives have a fitted effect of over 75% in size
# * marks the source's active call; other numbers are inactive results; ? = inconclusive; . = no result given; [ ] = another dose, or the depositor's remark. Hits are enriched below; roughly 12% of the tested compounds scored in any of these assays. Unless noted, calls follow the shape of the dose curve; as a rule, active = well fitted curve in the direction sought with a large enough effect; inconclusive = small, poorly fitted or top-dose-only effect, or another doubt; inactive = no such curve, though single readings can be large; an effect the other way counts as inactive or inconclusive.
SMILES,PI5P4Ka inh,G9a block,BAZ2B inh,HP1b binding inh,PLK1 PBD inh,JMJD2A Tudor inh,TbPYK inh,TbPYK orthogonal
COCCn1c(C)cc(C(=O)COC(=O)c2ccc3ncsc3c2)c1C,-58*,6%[12.7 µM],56µM*,-32%,2.4µM*,?,-1%,0%
CC1(C)CC(=O)C(C(C2=C(O)CC(C)(C)CC2=O)c2ccco2)C(=O)C1 (configuration not stated),-13,35µM*,-30%,27%,5.3µM*,-21%[57.1 µM],13µM*,?
O=c1ccc2nc3ccccc3sc-2c1,?,.,.,.,21µM*,.,13µM*,?
COc1cccc(C(N)c2nc(-c3csc4ccccc34)cs2)c1 (configuration not stated),1,.,.,.,-9%,.,.,.
COc1ccc2c(c1)c1nnc(SCCN3CCOCC3)nc1n2C,.,.,.,16%,.,-14%,.,.
NC(=O)c1ccc(N2CCN(c3ccc(O)cc3)CC2)c([N+](=O)[O-])c1,-55*,?,?,79µM*,-5%,25µM*,14µM*,?
Oc1[nH]c2ccc(Br)cc2c1N=NC(=S)N1CCOCC1,-54*,3.5µM*,45µM*,-37%,-18%,18µM*,0.32µM*,0.45µM*
Cn1cc(CN2CCN(c3ncccn3)CC2)c(-c2cccc(Cl)c2)n1,5,-36%,-5%,16%,0%,-4%,.,.
COC(=O)CN=Cc1c(C)[nH]n(-c2ccccc2)c1=O,1,?,-17%,40%,0%,-3%,.,.
Cc1ccc(CCNC(=O)C2CCCN(C(=O)c3cc4sccc4n3C)C2)cc1 (configuration not stated),.,14%[12.7 µM],-7%,-8%,-9%,-36%,2.5µM*,10µM*
FC(F)(F)Oc1ccc(Nc2nc(N3CCOCC3)nc(N3CCOCC3)n2)cc1,?,.,?,32%,4.7µM*,18µM*,5%,-4%
Cc1ccccc1NC(=O)c1sc2nc(N3CCOCC3)c3c(c2c1N)CCCC3,-12,-1%[0.0925 µM],14%,30%,?,2%,?,4µM*
CC(C)C(O)(C(=O)NNc1ccccc1)C(C)C,-4,?,-16%,24%,-6%,0%,.,.
COc1ccc(Br)cc1CN(C)CC(=O)Nc1cccc(S(N)(=O)=O)c1,-7,13%,-19%,40%,-10%,-6%[11.4 µM],.,.
O=C(c1csnn1)N1CCC2(CC1)CN(c1ccccn1)C2,.,-1%[12.7 µM],.,.,.,.,.,.
Cc1cc(C)c2c(c1)-c1c(ssc1=S)C(C)(C)N2C(=O)CSc1nncn1C,-5,5µM*,50µM*,?,-12%,?,14µM*,16µM*
OC(CNCCNc1ncccc1C(F)(F)F)Cn1ccc2ccccc21 (configuration not stated),5,.,-18%,-20%,0%,-24%,.,.
Cc1ccc(/C=C/C(=O)Nc2nn[nH]n2)o1,?,?,35µM*,-21%,-25%,35µM*,25µM*,40µM*
COc1ccc(OC)c(NC(=O)c2ccccc2N(Cc2ccccc2)S(C)(=O)=O)c1,0,?,-30%,7%,-9%,-31%,8.9µM*,14µM*
C=CCn1c(O)c(N=Nc2ccccc2O)c2ccccc21,22,-15%[2.33 µM],?,6%,14%,?,.,.
